EWS-Fli block: blocks EWS/Fli oncoprotein-driven transcription; AID 651661; inhibition, % at 12.6 µM; 350,000 tested, 0.67% active; A673 NR0B1-luciferase reporter, viability-normalised;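 active = mean inhibition of at least 50% after viability correction, with every replicate also passing that limit; inconclusive = mean reaches 50% but only one of two replicates passes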;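 note: firefly luciferase signal divided by Alamar Blue viability fluorescence both relative to DMSO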
GAA850 FXN act: increases GAA850 frataxin promoter reporter activity; HEK293 lucGAA850 FXN promoter luciferase reporter, 24 h; percent of 10 µM SAHA response; activation, % at 6 µM; 360,000 tested, 0.56% active; AID 540364;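 active = activation above the average of all compounds screened plus 3 SD, cutoff fixed separately per campaign, cut at about 7.5% in these data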;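 note: 0% = DMSO wells and 100% = 10 µM SAHA wells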
HIV Env fusion: blocks HIV Env-driven cell-cell fusion. HeLa-JRFL Env/CEM21 cell fusion, luciferase. inhibition, % at 12.3 µM. 360,000 tested, 1.1% active. AID 651610;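 active = mean replicate inhibition score of at least 50 and every replicate individually at or above 50; inconclusive = only one of the two criteria met; inactive = mean below 50 and not all replicates reaching 50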;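 note: 0% = plate neutral controls and 100% = maraviroc near 300 nM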
PAX8 reporter: lowers PAX8-driven luciferase in RMG-I cells; AID 652154; RMG-I TPO-luciferase reporter, SteadyGlo, 24 h; 360,000 tested, 1.2% active; inhibition, % at 12.6 µM;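 active = mean replicate inhibition at least 60% with every replicate also reaching 60%; inconclusive = only one of the two criteria is met; inactive = mean below 60% and not all replicates reaching 60%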;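 note: luciferase light reporting Pax8 driven TPO promoter activity; plate controls were median of neutral control wells for no effect and mitoxantrone controls for full effect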
CFTR F508del cor: correctors of CFTR F508del function in bronchial epithelial cells; CFBE cells, YFP halide quenching; stimulated with forskolin plus potentiator P3; % fluorescence drop versus neutral controls; activity (quench increase), % at 7.58 µM; 350,000 tested, 0.36% active;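 active = mean added fluorescence quench of at least 8% versus neutral control, with both replicates also reaching 8%; inconclusive = only one of the mean or replicate conditions met; inactive = mean below 8% and not both replicates reaching 8%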;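 note: cells transiently co-express mutant CFTR-F508del with the halide-sensitive YFP; corrector assay measuring rescue of mutant channel to the surface after 24 h compound exposure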
* = called active by the depositor; u = inconclusive; x = no result given; [ ] = dose if it differs, or a comment. In the library only some 2.5% were active in any assay of this set; here they are far more common.

SMILES	EWS-Fli block	GAA850 FXN act	HIV Env fusion	PAX8 reporter	CFTR F508del cor
O=C(c1cccnc1)N1C[C@@H]2[C@H](c3ccccc31)[C@@H](CO)N2C(=O)Nc1ccccc1	0	x	x	16	-2
C[C@H](CO)N1C[C@H](C)[C@@H](CN(C)C(=O)Nc2cccc3ccccc23)Oc2c(NS(=O)(=O)c3ccc(F)cc3)cccc2C1=O	-23	x	x	x	0
Nc1[nH]nc2ncc3cc4ccccc4nc3c12	-32	1	-39	-39	12*
Cc1nn(C)cc1NC(=O)C[C@H]1CC[C@@H]2[C@@H](COc3ccc(NC(=O)C4CCC4)cc3C(=O)N2C)O1	-2	x	60*[16.7 µM]	-3	0
CNC[C@@H]1OCCCC[C@@H](C)Oc2ccc(N(C)C)cc2C(=O)N([C@H](C)CO)C[C@@H]1C	8	x	-1[16.7 µM]	-2	-3
Cc1ccc(S(=O)(=O)Nc2ccc3c(c2)C(=O)N([C@@H](C)CO)C[C@@H](C)[C@H](CN(C)S(=O)(=O)c2ccc(Cl)cc2)OCCCC[C@@H](C)O3)cc1	11	x	3[16.7 µM]	84*	1
CCCN(C)C[C@@H]1Oc2ncc(-c3cccc(F)c3)cc2C(=O)N([C@H](C)CO)C[C@@H]1C	-3	x	-3[16.7 µM]	x	3
O=C(N/N=C/c1ccc(O)c2ncccc12)c1cccc(Br)c1	21	-4	u	72*	0
COc1cccc2c1C1COC3C4CC(C(=O)O)C(C(C2)N13)N4C (stereo not drawn)	72*	-8	23	x	2
Cc1ccc(S(=O)(=O)N2C[C@@H]3[C@H]4CC[C@H](C4)[C@@H]3[C@@H](C)[C@@H]2c2cccn2Cc2ccccc2)cc1	-4	2	-7	-15	5
CCCCCCN(C(=O)CCCCCN1C(=O)NC(c2ccc(-c3ccccc3)cc2)C(C(=O)OCc2ccccc2)=C1C)C(C(=O)NCCCC)C1CCCCC1 (stereo not drawn)	0	x	23	-6	2
CC[C@]12c3[nH]c4ccccc4c3CCN1C(=O)C(CC(=O)NCc1ccco1)C[C@@H]2C(=O)N1CCN(C(=O)C2CC2)CC1 (stereo partly drawn)	-2	-2	-85	-18	1
CO[C@H]1CN(C)C(=O)c2ccc(NC(=O)C3CCCC3)cc2OC[C@@H](C)N(C(C)=O)C[C@H]1C	0	x	x	6	0
CN(C)CCCn1c(SCC(=O)N2c3ccccc3Sc3ccccc32)nc2ccccc2c1=O	54*	2	-2	5	x
O=C(Nc1ccc(C(F)(F)F)cc1)N1C[C@@H]2N[C@H](C1)C2c1ccc(-c2ccccc2)cc1 (stereo partly drawn)	-9	x	x	108*	-10
C[C@@H]1CN([C@H](C)CO)C(=O)c2cc(-c3ccc(F)cc3)cnc2O[C@H]1CN(C)S(C)(=O)=O	7	x	2[16.7 µM]	x	0
COC(=O)C1=C(C)N(Cc2ccc(Cl)cc2)C(=S)NC1c1ccc(Br)cc1 (stereo not drawn)	5	x	56*	14	-1
O=C(NCc1ccccc1)c1cccc(S(=O)(=O)N2CCCCC2)c1	8	-1	1	4	0
COc1ccc2c3c([nH]c2c1)[C@H](CO)N(C(=O)c1ccc(F)cc1)CC31CCN(C(=O)CC2CC2)CC1	0	x	x	x	2
C[C@@H]1CN([C@@H](C)CO)C(=O)c2ccccc2-c2ccccc2CO[C@@H]1CN(C)Cc1ccc(Cl)c(Cl)c1	3	x	-24	71*	2
COc1ccc2c3c(n(C)c2c1)[C@H](CO)N(C(=O)Cc1ccccn1)CC31CCN(CC2CCCC2)CC1	-2	x	x	-11	0
O=C(c1cccnc1)N1CCCCN2[C@H](CO)[C@@H](c3ccc(C#Cc4ccccc4)cc3)[C@H]2C1	0	x	x	-19	-3
CCOc1ccc(OCC)c(S(=O)(=O)NNC(=O)c2c(C)nc3ccccn23)c1	10	-2	x	86*	-1
COc1ccc(N2C(=O)[C@@H]3[C@H](C2=O)[C@H](C(C)=O)N2c4ccccc4C=C[C@@H]32)cc1	7	-1	-51	15	2
CO[C@H]1CN(C)C(=O)c2cc(NC(=O)Nc3c(C)noc3C)ccc2OC[C@H](C)N(CC2CC2)C[C@@H]1C	-1	x	x	-1	1
SMILES	EWS-Fli block	GAA850 FXN act	HIV Env fusion	PAX8 reporter	CFTR F508del cor
CC[C@]12c3[nH]c4ccc(Cl)cc4c3CCN1C(=O)[C@@H](CC(=O)NCc1ccco1)C[C@@H]2C(=O)N1CCN(C(=O)C2CC2)CC1	0	-2	-11	20	-3
Cc1cc(N/C=C\c2nnnn2-c2ccccc2)no1	x	2	-3	-4	x
CCC(C)(C)c1ccc(OCCCC[n+]2ccc(C)cc2)c(C(C)(C)CC)c1	x	x	127*	85*	x
O=C(C[C@@H]1CC[C@@H]2[C@H](COC[C@H](O)CN2S(=O)(=O)c2ccccc2)O1)NCCN1CCCCC1	1	x	-3[16.7 µM]	5	-4
CC(C)c1cn([C@H]2C[C@@H]3O[C@H](CO)CC[C@@H]3O[C@@H]2CCc2ccc(-c3ccccc3)cc2)nn1	-5	x	x	-16	0
C[C@@H]1CN([C@@H](C)CO)C(=O)Cc2cc(NS(=O)(=O)c3ccccc3)ccc2O[C@@H]1CN(C)C(=O)Nc1cccc2ccccc12	6	x	-5[16.7 µM]	73*	-3
O=S(=O)(NCC1CCCO1)c1ccc(S(=O)(=O)N(Cc2ccccn2)C2CC2)cc1 (stereo not drawn)	x	0	4	13	x
COc1ccccc1NC(=O)c1oc2ccccc2c1NC(=O)c1cc(OC)c(OC)c(OC)c1	60*	1	x	x	-1
CCNc1nc(NCC)nc(Oc2ccc(OCC)nn2)n1	x	3	x	x	x
COc1ccc(C(=O)c2cc([N+](=O)[O-])ccc2N2CCCC2)cc1	x	-2	u	28	x
O=C(N[C@@H]1C=C[C@H](CC(=O)N2CCc3ccccc3C2)O[C@@H]1CO)C1CC1	x	x	x	x	1
O=C(/C=C/c1cccc(Cl)c1)c1ccc([N+](=O)[O-])o1	77*	-13	u	103*	-6
CC(=O)Nc1cccc(-c2ccnc3c2CC(C)(C(=O)Nc2ccc(Cl)cc2)O3)c1 (stereo not drawn)	62*	-6	-29	56	8
CN(Cc1ccccc1F)C(=O)c1ccc(NC(=O)CC2SC(N3CCCCC3)=NC2=O)cc1 (stereo not drawn)	-8	-3	x	10	0
Cc1ccccc1-c1cnc2c(c1)C(=O)N([C@@H](C)CO)C[C@@H](C)[C@H](CN(C)C(=O)CC1CC1)O2	2	x	-10[16.7 µM]	5	0
CCCCCC(=O)N/N=C(\C)c1ccc(N2CCCCC2)cc1	-20	3	x	126*	0
CNC[C@@H]1Oc2cc(C#CC3CCCCC3)ccc2S(=O)(=O)N([C@@H](C)CO)C[C@@H]1C	56*	x	28[16.7 µM]	92*	0
O=C(C[C@H]1C[C@@H]2c3cc(NS(=O)(=O)c4ccc(F)cc4)ccc3O[C@@H]2[C@H](CO)O1)NCCc1ccccc1	-4	x	75*[16.7 µM]	-5	0

Bioassay records deposited in PubChem BioAssay by several laboratories.
